Experimental findings from ChEMBL document CHEMBL4513216, “Probing the Open Global Health Chemical Diversity Library for Multistage-Active Starting Points for Next-Generation Antimalarials” (ACS Infect Dis, 2020) are described below.

Out of some 69,000 compounds screened, about 8,600 (12%) showed an effect of 50% or more. The sample holds strong results, similar compounds and a random draw of the others, so the mix is not that of the screen.

The test concerns Plasmodium berghei. Description: Screen against P. berghei liver stage (PbLuc), transformed with Luciferase, at 10uM. The class given is functional, HepG2. The conditions noted are these: tested at 10 uM.
`O=C1NCc2ccccc2CC12CCN(Cc1ccccc1Cl)CC2`: the INHIBITION is listed as 36.6%. Then `COCc1cccc(NC(=O)NCCCN(C)S(C)(=O)=O)c1`, with -10.8%; and `CNC(=O)[C@H]1C[C@@H]2CCN(CCc3ccccc3)C[C@@H]2O1`, with 18.3%; and `CN1CC(=O)N(c2cccc(F)c2)CC12CCN(CC1CCOCC1)C2` (centres undefined), with -4.23%. As to `CCC1=NN2C(=N)C(=Cc3cccn3-c3ccc(Br)cc3)C(=O)N=C2S1`, the INHIBITION is given as 65.4%.

Regarding `Cc1nn(C)c2c(NCCCn3cccn3)nc(C3CC3)nc12`, the INHIBITION stood at 42.4%.

Turning to `Cc1nc(N2CCCC(N3CCCC3)C2)c2cnn(C)c2n1` (centres undefined), the INHIBITION was found to be 55.1%. On to `CS(=O)(=O)NCCNC(=O)C1(c2ccc(F)cc2)CC1`, for which the INHIBITION stood at 27.6%. Turning to `Cc1nc(C)n(CC2CCCN(CC(=O)Nc3cccnc3)C2)n1` (centres undefined), the INHIBITION is 57.2%.

Regarding `Cc1sc2nc(C(F)(F)F)nc(N3CCC(NS(C)(=O)=O)CC3)c2c1C`, the INHIBITION stood at 34.4%.

Consider `Cc1ccccc1CC(=O)N1CC[C@@](O)(CNS(C)(=O)=O)[C@H](O)C1`, for which the INHIBITION was 0.301%. With `O=S1(=O)C[C@@H]2[C@H](C1)N(Cc1cc(Cl)cc(Cl)c1)CCN2CCO`, the INHIBITION is 30.7%. With `CS(=O)(=O)N1CCO[C@@H]2CN(C(=O)Cc3cccs3)CC[C@@H]2C1`, the INHIBITION stood at 16.8%. For `CCOc1ccc(CN2CCc3nc4ccsc4c(=O)n3CC2)cc1`, the INHIBITION is 28%. For the molecule `CCCN1CCCN(C(=O)c2oc(C)nc2C)CC1`, the INHIBITION is reported as 2.7%.

`COc1ccc(F)cc1C(=O)N(C)Cc1cc(C)on1`: the INHIBITION was determined as 35.7%. Consider `CN(C(=O)CC1=CCCCC1)C1CCCN(CCc2ccccc2)C1` (centres undefined), for which the INHIBITION was 59.2%. For `O=C(NC1CCN(C2CC2)CC1)N1CCN(c2cnccn2)CC1`, the INHIBITION is 37.9%. As to `CCN(CC)C(CNC(=O)c1ccc(-n2cncn2)cc1)c1ccsc1` (centres undefined), the INHIBITION is -2.46%. On to `Cc1ccc(C)c(C(=O)N2CCC3(CCC(=O)N(CC(N)=O)C3)CC2)c1`, for which the INHIBITION was 15.2%. Then `N#Cc1cccc(S(=O)(=O)N2CCCCC2CCN2CCCC2=O)c1` (centres undefined), with 20.1%; and `Cc1cc(C)c(CNC(=O)NCC2COCCO2)c(=O)[nH]1` (centres undefined), with 23.45%. The figure for `COC1CN(C(=O)COC(C)=O)CCC(=O)N(C)c2ccccc21` (centres undefined) is 20.7%. For the molecule `Cc1cnc(N)c(C(=O)C2CCN(C(=O)c3cnc(C)cn3)CC2)c1`, the INHIBITION is recorded as -20.2%. The figure for `COCC1CN(Cc2ccncc2)Cc2nnn(CC3CC3)c21` (centres undefined) is 45.1%; for `CCC1=N[C@@]2(CC[C@@H]3CN(C(=O)NCc4ccccc4)C[C@@H]32)C(=O)N1` it is 50%; for `Cc1nc(C)n(CC2CCCN2c2ncnc3c2CCC3)n1` (centres undefined) it is 26.9%.

For `O=C1CCC2(CCC(NCc3ccoc3)CC2)N1` (centres undefined), the INHIBITION was determined as 2.58%. On to `CC(C)c1nc(C2CCCN(C(=O)CN(C)S(C)(=O)=O)C2)no1` (centres undefined), for which the INHIBITION is -1.35%. As for `CCCN1CCCC2(CCN(S(=O)(=O)c3cc(C)nn3CC)C2)C1=O` (centres undefined), the INHIBITION was 21.2%. Turning to `CCCOC(=O)N1CCc2cccc(S(=O)(=O)N3CCOCC3)c2C1`, the INHIBITION is given as 20.3%. With `Cc1nc(NC2CCN(C(=O)C3CC3)CC2)c2cnn(C)c2n1`, the INHIBITION is listed as -25.2%. As for `Cc1ccc(C(=O)N2CC(C(N)=O)O[C@H](C)C2)c(F)c1` (some centres undefined), the INHIBITION was determined as -110%. As for `CSc1ccccc1CN1CCCn2nc(CNC(=O)N(C)C)cc2C1`, the INHIBITION is on record as -19.4%. Then `Cc1cc(C(=O)N2CCc3nc4sc(C)cc4c(=O)n3CC2)on1`, with 53.2%; and `CN(C)c1cc(C2CCCN(S(=O)(=O)C3CCCC3)C2)ccn1` (centres undefined), with 54.4%; and `Cc1nc(C)n(CC2CCCN(Cc3noc(C)n3)C2)n1` (centres undefined), with 56.6%.

On to `O=C(c1cccs1)N1C[C@@H]2OCCN(CC3CCCO3)[C@@H]2C1` (some centres undefined), for which the INHIBITION stood at -17.1%. On to `CCn1ncc2c1CCCC2NCc1ccc(C)s1` (centres undefined), for which the INHIBITION was determined as -21.9%. For `Cc1cc(C)n(Cc2ccc(C(=O)N3CCOCC3(C)C)cc2)n1`, the INHIBITION came out at 27.9%. As for `Cn1c(NCC(O)c2ccc(F)cc2)c(C#N)c(=O)n(C)c1=O` (centres undefined), the INHIBITION is listed as -60.8%. Consider `O=C1CN(C(=O)OCc2ccccc2)CC(O)CN1Cc1ccco1` (centres undefined), for which the INHIBITION was determined as 34.3%. In the case of `CN(Cc1ccsc1)C(=O)CN1CCOC(Cn2cncn2)C1` (centres undefined), the INHIBITION is given as 5.7%.

Consider `CCN(CCCNCc1c(C)nn(C)c1N(C)C)S(C)(=O)=O`, for which the INHIBITION was 0.58%. For `CCc1ccc(CNc2cc(N3CCCC3CO)ncn2)s1` (centres undefined), the INHIBITION is listed as 49.1%.

In the case of `CCN(Cc1cccnc1)CC1CCCO1` (centres undefined), the INHIBITION is reported as -0.113%.

For the molecule `Cc1ccc(NC(=O)Nc2cnc(N3CCN(C)CC3)nc2)c(Cl)c1`, the INHIBITION stood at 57.6%. `O=C(CN1CCOC(Cn2cccn2)C1)Nc1cccnc1` (centres undefined): the INHIBITION stood at 10.7%. The figure for `CC(=O)N1CCCC2(CCN(c3nncs3)C2)C1` (centres undefined) is 7.7%. As to `N#CC1(NC(=O)c2ccc(-c3nc(C4CC4)n[nH]3)cc2)CC1`, the INHIBITION is recorded as 8.38%.

Take `CN1CC(=O)N(c2ccsc2)CC12CCN(Cc1cnn(C)c1)C2` (centres undefined): the INHIBITION amounted to -13%.

On to `N#Cc1ccc(CN2CCCN(CCCn3cncn3)CC2)cc1`, for which the INHIBITION came out at 56.5%. Turning to `CCOc1ccc(Cl)c(C(=O)N2CCCC(c3ccn[nH]3)C2)n1` (centres undefined), the INHIBITION was -10.1%. For `O=C(Nc1ccccc1)C1CN(Cc2ccsc2)CC12CCOCC2` (centres undefined), the INHIBITION turned out to be -3.12%.

As for `O=C(Nc1ccccc1)N1CCc2nc(C(=O)N3CCCC3)sc2CC1`, the INHIBITION is 89.1%. With `COCc1cc(NCC(F)(F)F)n2nccc2n1`, the INHIBITION amounted to 7.24%. Then `CN1CCN(Cc2cnc3n2CCN(C(=O)c2ccoc2)C3)CC1`, with 59%; and `Cc1cc(C)nc(N2C[C@H]3OC(=O)N(CCc4cccc(Cl)c4)[C@H]3C2)n1`, with -17.8%. Consider `CCn1c(N)nc2cc(C(=O)NCCCc3ccccn3)cnc21`, for which the INHIBITION stood at 11.8%.

Take `CC(=O)NC1CCCN(C(=O)Nc2cnc3c(cnn3C(C)C)c2)C1` (centres undefined): the INHIBITION is 4.31%.

Consider `CCCn1nccc1-c1cc(C2CCN(S(C)(=O)=O)CC2)nc(C)n1`, for which the INHIBITION turned out to be -39.4%. Consider `CN(C)c1ccc(CC2CCCN(c3cnccn3)C2)nn1` (centres undefined), for which the INHIBITION is given as -14.2%. As for `O=C(CCN1CCCN(c2nccs2)CC1)Nc1ccccc1`, the INHIBITION is 15.2%. Then `NC(=O)c1cccc2nc([C@H]3CCN(Cc4ccccn4)C3)[nH]c12`, with 66.6%. The figure for `COc1cnc(C2(O)CCN(C(=O)c3scnc3C)CC2)c(OC)n1` is 36.7%. The figure for `Cn1ccc2ccc(C(=O)N3CC[C@@]4(O)CCCC[C@H]4C3)cc21` is 18.3%; for `O=C(c1ccco1)N1CCOCC2(C1)CN(c1ccoc1)C(=O)CO2` (centres undefined) it is -8.28%.

Regarding `Cc1cccc(CN2C(=O)CC[C@@H]3[C@H]2CCN3C(=O)c2ccsc2)n1`, the INHIBITION is 14.8%. In the case of `Fc1ccc(CN2CCCC2Cn2cncn2)c2ncccc12` (centres undefined), the INHIBITION is on record as 79.2%.
